Results from PubChem BioAssay (NCI).
This is part of a sample that, as a whole, favours compounds with a hit. Of some 83,000 tested, about 20% had one in any assay.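 96-well plates, one dose, 48 hours. Percent growth reported; active if below 10.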 Unmarked numbers belong to inactive results. Calls of active or inactive are those of the source.

Columns and labels:
Experiment in all cases: NCI-60 one-dose screen, 48 h (100 = growth as untreated, 0 = no growth, -100 = all killed)
[1] = tested on: SR leukemia; settings: 10 µM unless noted
[2] = tested on: RPMI-8226 leukemia; settings: 10 µM unless noted
[3] = tested on: OVCAR-8 ovarian; settings: 10 µM unless noted
[4] = tested on: OVCAR-5 ovarian; settings: 10 µM unless noted
[5] = tested on: OVCAR-4 ovarian; settings: 10 µM unless noted
[6] = tested on: SK-OV-3 ovarian; settings: 10 µM unless noted
[7] = tested on: IGROV1 ovarian; settings: 10 µM unless noted
[8] = tested on: OVCAR-3 ovarian; settings: 10 µM unless noted
[9] = tested on: HS 578T breast; settings: 10 µM
[10] = tested on: NCI/ADR-RES ovarian; settings: 10 µM unless noted
[11] = tested on: T-47D breast; settings: 10 µM unless noted
[12] = tested on: BT-549 breast; settings: 10 µM unless noted
[13] = tested on: MDA-MB-435 melanoma; settings: 10 µM unless noted
[14] = tested on: SW-620 colon; settings: 10 µM unless noted
[15] = tested on: MCF7 breast; settings: 10 µM unless noted
[16] = tested on: HCT-116 colon; settings: 10 µM unless noted
[17] = tested on: HCC-2998 colon; settings: 10 µM unless noted
[18] = tested on: KM12 colon; settings: 10 µM unless noted

Structure (SMILES)	growth [1]	growth [2]	growth [3]	growth [4] [%]	growth [5]	growth [6] [%]	growth [7]	growth [8]	growth [9] [%]	growth [10] [%]	growth [11]	growth [12]	growth [13]	growth [14] [%]	growth [15]	growth [16]	growth [17]	growth [18] [%]
Oc1ccc(Nc2ncnc3c2sc2ncccc23)cc1	7.62% (active)	31.9%	7.28% (active)	65	84.3%	30.3	52.3%	55.8%	82.7	15.6	51%	47.3%	36.5%	44.1	18.8%	27.5%	69.4%	50.6
CCCCCCCCCCCCCCCc1cc(O)ccc1[N+](=O)[O-]	74.5%	36.3%	76.9%	94	87.2%	92	73.9%	87.7%	82.1	77.1	61.2%	76.4%	96.8%	93.1	66%	64.7%	104%	89.3
O=C(Nc1ccc2[nH]c3ccccc3c2c1)c1ccccc1Cl	17.6%	67.5%	72.4%	82.4	101%	50.5	50.1%	50.9%	70.6	18.8	43.7%	61.2%	-53.1% (active)	28.2	21.8%	25.4%	64.3%	24.4
Cc1cc(O)c(C2=NN(c3ccc(S(N)(=O)=O)cc3)C(c3ccc(Cl)cc3)C2)c(C)c1Cl (stereo not drawn)	-24.1% (active)	-37.6% (active)	5.73% (active)	95.2	58.9%	81.6	20.6%	68.1%	71.2	80.3	46.9%	112%	38.6%	48.5	13%	55.1%	66.5%	29.1
COc1cc(CN2CCO[C@H](COc3cccc(F)c3)C2)ccc1Cl	50.8%	30.4%	22.2%	47.8	9.51% (active)	34.5	67.3%	49.4%	51.7	26	28.2%	50.2%	29.2%	47.4	26.7%	27.1%	49.3%	69
CC(CN1CCN(C)CC1)CN1c2ccccc2Sc2ccc(C(F)(F)F)cc21 (stereo not drawn)	-23.2% (active)	71.3%	71.9%	68	54.5%	92.4	10.9%	42.9%	60.7	52.8	63.4%	61.4%	27.3%	22.6	46.4%	21.6%	-16.7% (active)	31.2
O=C1/C(=C\c2cccn2C(=O)c2ccccc2)c2ccccc2N1c1c(Cl)cccc1Cl	25%	69.6%	87%	87.9	59.4%	95	71.2%	70.4%	95.6	82.2	65.6%	102%	33.8%	30	29.8%	30.5%	83.8%	65.4
COc1ccc(/C=C2\Cc3c(Br)cccc3C2=O)c(OC)c1	52.2%	60.9%	80.8%	85.3	72.1%	80.8	74.1%	67.2%	80.5	50.1	77.3%	69.6%	7.83% (active)	43.2	55.6%	15%	84.1%	46.8
C=C(C)c1ccc(/C=N/NC(N)=S)cc1	66.9%	72%	81.5%	120	83.7%	125	82.8%	101%	65.6	97.8	67.2%	99.4%	87%	97.9	51.1%	84.5%	110%	55.4
CCN(CC)C(Cl)=Nc1ccc(Cl)cc1	84.3%	95.1%	106%	105	108%	102	109%	107%	101	106	102%	112%	100%	102	101%	98.1%	101%	107
CCOc1cccc(/C=N/NC(=O)c2ccc(Nc3ccnc(C(F)(F)F)c3)cc2)c1O	68.7%	-23.6% (active)	24.7%	13.9	31.3%	10.9	-9.15% (active)	24.6%	11.3	49.3	3.07% (active)	14.6%	40.2%	32.1	-1.78% (active)	7.55% (active)	35.3%	24.8
Nc1ccc(N(O)/C=C2\C=CC=CC2=O)cc1N	95.3%	52.8%	95.4%	71.1	99.6%	107	80.2%	89.1%	94.2	82	78.8%	103%	97.7%	105	115%	85.1%	93.4%	83.3
Cc1ccccc1CNc1ncnc2[nH]ncc12	60.9%	88.5%	59.7%	89.6	78%	100	-19.4% (active)	117%	165	106	96.9%	105%	90.3%	114	104%	100%	105%	112
CC(C)OC(=O)c1ccc([N+](=O)[O-])cc1	102%	98.5%	108%	112	111%	107	119%	117%	112	104	108%	113%	125%	109	117%	110%	113%	113
COc1ccc([C@@H]2[C@@H](Cl)C(=O)N2c2cc(OC)c(OC)c(OC)c2)cc1C	9.63% (active)	8.48% (active)	14.8%	59.7	39.1%	30.4	31.6%	-5.67% (active)	47.9	16	77.7%	6.51% (active)	-33.7% (active)	26.7	20.5%	3.33% (active)	19.5%	12.8
Nc1c(C(=O)c2ccc(Br)cc2)sc2nc3c(cc12)CCCC3	65.3%	94.6%	98.7%	88	105%	106	108%	95.4%	109	85.7	101%	89.4%	49.9%	105	88.4%	98.5%	99.6%	75.4
